proKLK7 act: activates the human kallikrein-7 zymogen; 370,000 compounds, 0.9% hits; purified proKLK7, EDANS-DABCYL substrate fluorescence; 100% is mature enzyme control, 0% vehicle; P49862; activation, % at 7 µM;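 active = activation above the mean of all tested compounds plus 3 SD, computed per campaign excluding outliers beyond control limits, cut at about 13% in these data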
PLC-gamma1 inh: blocks human PLC-gamma1 enzyme activity | AID 720700 | inhibition, % at 12.2 µM | purified PLC-gamma1, fluorogenic substrate, fluorescence | 370,000 compounds, 0.84% hits; in the data active = inhibition above about 9.5%
ADAM10 inh: inhibitors of human ADAM10; 370,000 compounds, 0.62% hits; inhibition, % at 7 µM; recombinant ADAM10, EDANS/DABCYL FRET peptide cleavage, 3 h; AID 720582; O14672;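 active = inhibition above a per-campaign cutoff equal to the mean of compounds falling between control-based bounds plus 3 SD, cut at about 20% in these data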;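 note: 0% = DMSO wells while the 100% control is not disclosed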
ADAM17 inh: ADAM17 inhibition, QFRET primary screen. P78536. AID 720648. recombinant ADAM17, EDANS/DABCYL FRET peptide cleavage. inhibition, % at 6.95 µM. 370,000 compounds, 0.83% hits;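 active = inhibition above the mean of compounds lying between control limits plus 3 SD, set per campaign, cut at about 8.5% in these data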;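 note: 0% = DMSO-only wells as the low control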
PLC-beta3 inh: PLC-beta3 (human) inhibition, primary screen | Purified PLC-beta3, fluorogenic substrate, fluorescence | inhibition, % at 12.2 µM | 370,000 compounds, 0.18% hits | AID 720704; in the data active = inhibition above about 11%;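 note: 0% = median of compound wells on plate and 100% = full blocker control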
Target sequence (Q01970 whole entry, looked up): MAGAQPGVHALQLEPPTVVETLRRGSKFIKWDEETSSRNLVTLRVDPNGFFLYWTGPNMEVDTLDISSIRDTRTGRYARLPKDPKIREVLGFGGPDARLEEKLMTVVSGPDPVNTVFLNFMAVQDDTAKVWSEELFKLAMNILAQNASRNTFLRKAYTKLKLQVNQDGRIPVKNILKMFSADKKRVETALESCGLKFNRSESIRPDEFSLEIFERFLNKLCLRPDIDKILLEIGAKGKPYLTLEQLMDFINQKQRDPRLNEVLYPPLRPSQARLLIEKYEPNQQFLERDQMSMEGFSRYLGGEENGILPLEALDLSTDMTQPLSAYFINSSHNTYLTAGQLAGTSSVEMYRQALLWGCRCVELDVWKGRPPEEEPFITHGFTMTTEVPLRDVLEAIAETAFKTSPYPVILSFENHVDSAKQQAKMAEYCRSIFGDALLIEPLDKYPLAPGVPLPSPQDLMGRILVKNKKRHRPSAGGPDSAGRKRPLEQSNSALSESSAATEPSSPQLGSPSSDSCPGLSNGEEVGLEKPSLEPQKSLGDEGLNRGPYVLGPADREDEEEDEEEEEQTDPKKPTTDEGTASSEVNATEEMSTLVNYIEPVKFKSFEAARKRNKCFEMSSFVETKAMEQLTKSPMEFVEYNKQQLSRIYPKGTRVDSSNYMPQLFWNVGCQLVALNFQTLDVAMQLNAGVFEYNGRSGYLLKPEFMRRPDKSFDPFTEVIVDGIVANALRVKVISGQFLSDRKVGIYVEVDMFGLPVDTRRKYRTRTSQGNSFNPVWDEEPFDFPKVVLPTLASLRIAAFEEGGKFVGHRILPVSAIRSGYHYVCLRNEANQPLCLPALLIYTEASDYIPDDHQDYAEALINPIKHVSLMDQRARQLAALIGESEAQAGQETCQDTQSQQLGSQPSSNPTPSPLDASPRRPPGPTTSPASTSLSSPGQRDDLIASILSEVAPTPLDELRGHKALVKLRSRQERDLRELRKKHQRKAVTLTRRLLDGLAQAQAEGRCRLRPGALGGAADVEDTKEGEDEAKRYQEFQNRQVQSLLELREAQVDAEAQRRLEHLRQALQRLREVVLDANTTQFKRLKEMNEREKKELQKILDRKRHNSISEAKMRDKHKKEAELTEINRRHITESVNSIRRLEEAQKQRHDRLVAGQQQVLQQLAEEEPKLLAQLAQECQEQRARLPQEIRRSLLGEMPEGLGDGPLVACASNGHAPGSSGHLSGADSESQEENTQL
proKLK7 act conf: proKLK7 activation, confirmation; 3,200 compounds, 68% hits; purified proKLK7, EDANS-DABCYL substrate fluorescence; scaled: vehicle 0, mature enzyme 100; shares compounds with proKLK7 act; activation, % at 7 µM; AID 686949;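 active = activation, as change over the incubation, above the mean of all tested compounds plus 3 SD, cut at about 13% in these data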
EDANS interfere: counter-screen for kallikrein-7 activators: EDANS-DABCYL optical interference | shares compounds with proKLK7 act | EDANS-DABCYL substrate fluorescence interference, no enzyme, 4 h; solvent 0%, active enzyme control 100% | activation, % at 7 µM | 3,200 compounds, 80% hits | AID 686952;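 active = activation above the all-compound mean plus 3 SD, ignoring values outside control-based bounds, cut at about 4.8% in these data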;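 note: value is the 4 h activation minus the activation read at time zero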
EDANS interf: EDANS fluorescence interference in dose response, no enzyme; shares compounds with proKLK7 act; EDANS-DABCYL peptide fluorescence interference; EC50, µM; 250 compounds, 20% hits;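 active = compounds that raise the fluorescence signal in this interference counterscreen, with EC50 at or below 10 µM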;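 note: intact quenched peptide substrate alone read at 355 nm excitation and 520 nm emission; signal is fluorescence gain from T0 to T4 after four hours at room temperature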
* hit, by the source's call; i = inactive; x = no result shown. Only some compounds are listed: those with a hit (about 2.9% of all), similar ones and a draw of the others.

SMILES	proKLK7 act	PLC-gamma1 inh	ADAM10 inh	ADAM17 inh	PLC-beta3 inh	proKLK7 act conf	EDANS interfere	others
C#CCNC(=O)c1ccc2sc([C@H]3C[C@H](O)[C@@H](CO)O3)nc2c1	-0.6	-0.9	-11.6	-7.2	1.9	x	x
COc1ccc(OC)c(/C=N/n2c(COc3ccccc3)n[nH]c2=S)c1	19.9*	-49.4	-89.2	-39.1	-77.9	43.1*	37.3*
Cc1ccc2[nH]cc(CCNS(=O)(=O)c3ccc(F)cc3)c2c1	-0.2	-2.2	-3.6	-3.7	-9.6	x	x
CCN(CC)CCCNc1oc(/C=C/c2ccccc2)nc1C#N	104.3*	i	i	i	i	28.1*	17.9*	EDANS interf=>69.5
Cc1ccc2nc3c(cc(C(N)=S)c(=N)n3CCCOC(C)C)c(=O)n2c1	14.2*	-241.5	i	-365.7	-372.1	2.5	3.3
CCC(=O)Oc1ccc2c(c1)O/C(=C\c1ccco1)C2=O	50.9*	i	-78.1	-26.7	i	478.2*	467.0*
CCCCCCCCN1C(=O)[C@@H](CC(=O)NCCc2ccccc2OC)C[C@@]2(C(=O)OC)C1=C[C@H](C1CCCC1)O[C@@H]2C	-0.5	-1.5	-3.3	-3.7	-4.6	x	x
COc1ccc2c(C)cc(=O)oc2c1OCC(O)CN1CCOCC1 (stereo not drawn)	15.3*	-238.4	-186.1	-53.5	-356.4	6.8	10.2*
Fc1cccc(CCN2C(=S)NC[C@@H]2Cc2ccccc2)c1	0.6	-0.8	5.5	-0.5	-2.4	x	x
Cc1ccccc1C1N=C2Oc3ccccc3C=C2C(=O)N1 (stereo not drawn)	35.0*	-22.2	-134.1	-30.2	-36.7	72.0*	72.6*
C[C@H](NC(=O)c1cc2c(cn1)[nH]c1ccccc12)C(=O)O	17.6*	-51.3	-165.1	-59.9	-75.2	8.6	7.4*
CN(C)Cc1c(O)c(Cl)cc2c3c(c(=O)oc12)CCCC3	46.9*	i	i	i	i	69.9*	72.1*
N#Cc1cc(C(=O)c2cc(F)ccc2O)cn(-c2nccs2)c1=O	24.9*	-127.3	-61.2	-21.1	-136.1	42.0*	46.3*
CC(=O)Nc1ccc2nc(-c3cccs3)[nH]c2c1	16.1*	-422.3	i	i	i	35.9*	27.6*	EDANS interf=8.23*
CCN1CCSc2ccc(C(=O)NCc3ccccc3Br)cc21	-25.1	i	i	-382.8	i	x	x
CCN1CCN(CCCNC(=O)c2ccc3c(c2)N(Cc2ccccc2)CCS3)CC1	35.4*	i	i	i	i	-25.6	-28.4
CCCCn1nc(C(=O)N(C)Cc2nc3ccccc3c(=O)[nH]2)c2ccccc2c1=O	-0.1	-0.6	-5.6	-3.3	0.8	x	x
COc1ccc(C2C3=C(CC(C)(C)CC3=O)N(CCN3CCOCC3)C3=C2C(=O)CC(C)(C)C3)cc1	12.6*	-256.6	-414.4	-135.0	-351.5	5.1	14.9*
CC(C)C(=O)Nc1cccc(-c2nc3ncccc3o2)c1	0.0	-8.9	-69.9	-34.8	-23.9	x	x
COc1ccc(OC)c(NC(=O)c2cc(S(=O)(=O)NCc3ccco3)ccc2F)c1	13.4*	-6.1	-2.0	-0.7	-14.7	-0.6	0.8
CCOC(=O)N1CCC2(CC1)NC(=O)c1ccccc1N2	21.0*	-356.7	i	-452.2	-493.3	30.0*	24.3*	EDANS interf=>69.5
CCOCCCNC(=O)C1(O)c2ccccc2NC(=O)N1c1ccc(Cl)c(Cl)c1 (stereo not drawn)	-0.4	0.6	-1.8	-4.1	1.4	x	x
CCCCC(CCC(=O)Nc1cc([N+](=O)[O-])ccc1O)C(=O)O (stereo not drawn)	-0.8	1.2	5.3	0.8	-1.3	x	x
Cc1ccc(C)n1NC(=O)c1cccs1	-0.2	-5.3	-0.4	-2.5	-8.0	x	x
Cc1coc2c1c(C)cc1oc(=O)c(CC(=O)N[C@@H](C)C(=O)O)c(C)c12	28.9*	i	i	-375.4	i	23.7*	27.0*
SMILES	proKLK7 act	PLC-gamma1 inh	ADAM10 inh	ADAM17 inh	PLC-beta3 inh	proKLK7 act conf	EDANS interfere	others
COCCn1c(C)nnc1SCC(=O)Nc1ccccc1[N+](=O)[O-]	39.4*	-2.1	-2.1	-3.0	-0.3	0.4	0.0
CCOC(=O)CNc1c(-c2ccc(O)cc2)nc2ccccn12	20.1*	i	i	-269.6	i	27.3*	61.9*
c1ccc(-c2csc(Nc3cccnc3)n2)cc1	0.1	4.7	7.7	7.4	-3.8	x	x
Cc1ccc(CN2CCCC(C(=O)N3CCCC3)C2)cc1 (stereo not drawn)	-0.1	1.8	-0.4	-4.0	-1.4	x	x
CCc1cc2c(nc1CC)CCCN2S(=O)(=O)c1ccc(F)cc1	0.3	-3.9	-3.5	-0.5	-1.5	x	x
CCOc1ccccc1C(=O)N/N=C/c1coc2ccc(C)cc2c1=O	23.9*	-10.7	-13.1	-0.9	-14.9	57.5*	54.3*
COc1ccc(OC)c2c(N3CC(C)OC(C)C3)cc(C(F)(F)F)nc12 (stereo not drawn)	14.6*	i	-142.5	-25.0	i	13.4*	12.1*
COc1cc2c(C#N)c(N3CCCC3)nc(N)c2c(N)n1	-1.9	-114.7	-89.5	-29.3	-174.6	x	x
COc1cccc(NC(=O)CSc2nc3c(sc4ccccc43)c(=O)n2CCN(C)C)c1	14.4*	-39.6	i	-242.7	-61.5	2.7	4.0
CN(C(=O)C1CCOC1)c1nnc(-c2ccncc2)s1 (stereo not drawn)	45.6*	-5.7	-124.2	-34.8	-6.2	64.9*	70.1*
Cc1cccc(C(=O)Nc2nc3ncccn3c2-c2ccc(C(F)(F)F)cc2)c1	-2.6	-167.3	-134.5	-36.0	-224.7	x	x
O=c1oc2c(CN3CCOCC3)c(O)c(Cl)cc2c2c1CCC2	121.5*	i	i	i	i	80.7*	78.2*
COc1cc(-c2nc3ccc(N4CCN(C)CC4)cc3[nH]2)cc(OC)c1OC	81.1*	i	i	i	i	64.0*	70.4*
Fc1ccc(C2C3=C(Nc4ncnn42)c2ccccc2OC3c2ccncc2)cc1 (stereo not drawn)	13.2*	-211.3	-313.9	-111.6	-259.2	22.9*	25.6*
O=C(Nc1cc(C(F)(F)F)ccc1N1CCOCC1)c1ccccc1	0.1	3.3	5.4	-3.4	-0.1	x	x
COc1ccc2c(c1)cc1n2CCN=C1NCCO	16.9*	i	-202.8	-54.4	i	19.9*	26.8*
Cc1ccc(C(=O)Nc2ccc3c(c2)OCO3)cc1S(=O)(=O)N1CCCC1	-0.5	1.2	4.2	0.1	0.9	x	x
